# Assay outcomes from PubChem.
# RPL19A TOR yeast: modulators of TOR pathway RPL19A-GFP in S. cerevisiae; S. cerevisiae RPL19A-GFP strain, flow cytometry, 3 h; active compounds read low; percent response vs DMSO, % at 10 µM; 330,000 tested, 0.3% active; AID 2025;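 active = percent response vs DMSO below 50%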;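 note: median channel GFP fluorescence of the barcoded RPL19A-GFP strain; ratio of sample median GFP to plate DMSO average so 100% = DMSO; lower means less RPL19A-GFP as with rapamycin TOR inhibition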
# LAP4-GFP MLPCN: modulators of TOR pathway LAP4-GFP in S. cerevisiae; S. cerevisiae LAP4-GFP multiplex, flow cytometry GFP, 3 h; median GFP as percent of DMSO wells; GFP response vs DMSO, % at 10 µM; 320,000 tested, 0.34% active; AID 2023;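 active = GFP response vs DMSO above a set limit, about the screen mean plus 3 SD, cut at about 150% in these data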
# AGP1-GFP MLPCN: modulators of TOR pathway AGP1-GFP in S. cerevisiae; S. cerevisiae AGP1-GFP multiplex flow cytometry, 3 h; GFP as percent of DMSO wells; GFP response vs DMSO, % at 10 µM; 320,000 tested, 0.02% active; AID 2066;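 active = GFP response relative to DMSO above a set limit, near screen average plus 3 SD, cut at about 150% in these data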;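 note: median GFP channel fluorescence of the gated AGP1 strain per well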
# MEP2-GFP yeast: yeast TOR pathway MEP2-GFP modulation; S. cerevisiae MEP2-GFP strain, flow cytometry GFP, 3 h; 100% = DMSO control level; GFP response vs DMSO, % at 10 µM; 330,000 tested, 0.51% active; AID 2016;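 active = GFP response versus DMSO above a set limit, roughly screen mean plus 3 SD, cut at about 180% in these data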;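 note: median GFP fluorescence of the barcode-gated MEP2-GFP cells per well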
# CIT2-GFP yeast: alters CIT2-GFP fluorescence in TOR pathway yeast screen | AID 2029 | GFP response vs DMSO, % at 10 µM | 320,000 tested, 0.065% active | S. cerevisiae CIT2-GFP strain, flow cytometry, 3 h; 100 means same as DMSO wells;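 active = GFP response relative to DMSO above a set limit, near the screen mean plus 3 SD, cut at about 150% in these data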;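 note: ratio of well median GFP fluorescence to mean of DMSO wells on the plate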
# LAP4-GFP pick2: second confirmation of modulators of TOR reporter LAP4-GFP in yeast; 590 tested, 20% active; GFP response vs DMSO, % at 10 µM; AID 2621; shares compounds with LAP4-GFP MLPCN; S. cerevisiae LAP4-GFP strain, flow cytometry GFP, 3 h;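 active = GFP signal as percent of the solvent control above about 150%, meaning raised reporter expression, limit read from the data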;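 note: ratio of well median GFP fluorescence to plate DMSO mean so 100% = DMSO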
# MEP2 cherry2: yeast MEP2-GFP modulation, second cherry pick; shares compounds with LAP4-GFP MLPCN; S. cerevisiae MEP2-GFP strain, flow cytometry GFP, 3 h; GFP response vs DMSO, % at 10 µM; 590 tested, 10% active; AID 2622;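 active = GFP signal above 150% of the solvent control wells, that is a rise of more than half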;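 note: median channel GFP fluorescence of all gated yeast cells per well; ratio of median GFP to plate DMSO average so 100% = DMSO level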
# RPL19A GFP CP2: reconfirmed modulator of RPL19A-GFP TOR reporter in yeast; shares compounds with LAP4-GFP MLPCN; S. cerevisiae RPL19A-GFP strain, flow cytometry GFP, 3 h; active compounds read low; 100% means same as DMSO wells; GFP response vs DMSO, % at 10 µM; 590 tested, 3% active; AID 2623;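 active = under 65% GFP response relative to DMSO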;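 note: median GFP channel fluorescence per well over the all cells gate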
# CIT2-GFP pick2: yeast CIT2-GFP TOR reporter modulation, second cherry pick; shares compounds with LAP4-GFP MLPCN; S. cerevisiae CIT2-GFP strain, flow cytometry GFP, 3 h; DMSO control wells read 100%; GFP response vs DMSO, % at 10 µM; 590 tested, 8% active; AID 2624;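 active = GFP response vs DMSO above about 150%, limit read from the data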;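 note: median green fluorescence per well over all gated yeast cells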
# AGP1 GFP CP2: second confirmation of modulators of TOR reporter AGP1-GFP in yeast. percent response vs DMSO, % at 10 µM. 590 tested, under 10 active. S. cerevisiae AGP1-GFP strain, flow cytometry GFP, 3 h. shares compounds with LAP4-GFP MLPCN;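 active = over 150 percent of DMSO response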;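 note: median GFP channel fluorescence over all cells without mother daughter split; sample median GFP divided by mean DMSO control so 100% equals DMSO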
# s288c autofluor: compound is autofluorescent in yeast s288c cells. shares compounds with LAP4-GFP MLPCN. S. cerevisiae s288c, 520 nm autofluorescence, flow cytometry, 3 h; active compounds read high; zero means same as solvent-only cells. fluorescence change (kMESF span) at 33 µM. 610 tested, under 10 active;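 active = fluorescence span over the dose series, or activity score, above about 33, limit read from the data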
# s288c autofl DR: TOR screen hit shows autofluorescence in yeast s288c | shares compounds with LAP4-GFP MLPCN | S. cerevisiae s288c parental, compound autofluorescence, flow cytometry, 3 h | fluorescence change (span) at 33 µM | 110 tested, under 10 active | AID 488829;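 active = fluorescence change span, or the activity score built from it, above 25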
# TORC1 bypass: wildtype yeast growth loss with TORC1 bypass cells unaffected; shares compounds with LAP4-GFP MLPCN; S. cerevisiae BY4741 spot growth rating, 48-72 h; active compounds read low; growth rating (0-3) at 30 µM; 120 tested, under 10 active;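 active = growth rating at most 1 for wild type yeast while the TORC1 bypass strain still grows fully, rated 3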
# * = called active by the depositor; · = not tested or not shown. An excerpt weighted towards active compounds, which were near 0.89% of everything screened.
SMILES,RPL19A TOR yeast,LAP4-GFP MLPCN,AGP1-GFP MLPCN,MEP2-GFP yeast,CIT2-GFP yeast,s288c autofluor,others
O=C(CSC1=NS(=O)(=O)c2ccccc21)Nc1ccccc1,59.2,115.6,64.9,90.4,67.6,0.5,LAP4-GFP pick2=113.2;MEP2 cherry2=124.0;RPL19A GFP CP2=61.6*;CIT2-GFP pick2=115.4;AGP1 GFP CP2=71.6
COc1ccc(NC(=O)c2cn(-c3ccccc3)nc2-c2ccncc2)cc1,98.4,103.3,101.3,97.2,97.1,·,
COc1ccc(OC)c2sc(N3CCN(C(=O)c4ccc([N+](=O)[O-])s4)CC3)nc12,95.1,160.3*,85.5,106.2,87.7,·,LAP4-GFP pick2=136.3;MEP2 cherry2=143.2;RPL19A GFP CP2=97.2;CIT2-GFP pick2=147.4;AGP1 GFP CP2=99.5
Cc1ccc(C(=O)O)cc1N=Cc1cc(Br)cc(Br)c1O,80.2,179.7*,78.6,89.6,61.6,0.7,LAP4-GFP pick2=166.3*;MEP2 cherry2=165.9*;RPL19A GFP CP2=71.1;CIT2-GFP pick2=139.1;AGP1 GFP CP2=105.5
COC(=O)c1c(N=CN(C)C)c(C#N)c2n1CCCC2,104.8,101.0,108.9,105.3,·,·,
CCCCN1C[C@H](Cc2ccccc2)[C@@H](CC(=O)NCc2ccc(OC)cc2)C1=O,88.5,159.2*,102.2,141.3,101.2,·,LAP4-GFP pick2=97.1;MEP2 cherry2=99.8;RPL19A GFP CP2=101.7;CIT2-GFP pick2=106.3;AGP1 GFP CP2=104.7
O=C(COC(=O)CN1C(=O)NC2(CCCC2)C1=O)Nc1ccccc1C(F)(F)F,94.5,95.0,101.7,93.2,100.4,·,
CCOC(=O)C1=C(C)Nc2ccccc2N/C1=N\S(=O)(=O)c1ccc(Cl)cc1,111.7,114.8,118.4,110.0,103.8,·,
Cc1cccn2c(=O)c(/C=C(\C#N)C(=O)NC3CCS(=O)(=O)C3)c(Oc3ccc(F)cc3)nc12 (stereo not given),98.8,97.8,103.1,92.3,103.4,·,
COc1ccccc1CNc1nc(C)c(C(C)=O)s1,105.5,88.7,103.3,104.1,91.0,·,
COc1ccc(NC(=O)N2CCC(C(=O)c3ccc(F)cc3)CC2)cc1,76.8,400.5*,76.0,147.2,99.1,·,LAP4-GFP pick2=105.2;MEP2 cherry2=110.0;RPL19A GFP CP2=97.4;CIT2-GFP pick2=100.1;AGP1 GFP CP2=93.5
CC(=O)Nc1ccc(C(=O)N/N=C/c2cc(Br)cc(Br)c2O)cc1,103.4,103.2,110.0,101.4,109.3,·,
c1ccc(CNc2cnccn2)cc1,96.8,97.7,97.0,98.0,97.9,·,
O=C1C=CC(=O)N1c1cccc(-c2ccccc2)c1,64.7,206.3*,77.4,97.8,60.7,1.82,
Cc1[nH][nH]c(=O)c1C(c1ccc(-c2ccc(Cl)c(Cl)c2)o1)c1c(C)[nH][nH]c1=O,93.8,217.2*,85.0,96.0,102.3,-1.43,
CCCCNc1c2c3c(cccc3n(C)c1=O)C(=O)c1ccccc1-2,89.1,171.0*,102.4,111.7,99.7,0.2,LAP4-GFP pick2=321.6*;MEP2 cherry2=94.3;RPL19A GFP CP2=123.1;CIT2-GFP pick2=123.8;AGP1 GFP CP2=97.1
CCOc1ccc(/C=N/NC(=O)c2ccc(O)cc2)cc1CN1CC2CC(C1)c1cccc(=O)n1C2 (stereo not given),100.0,103.1,107.7,104.0,108.8,·,
CCNc1ccc(C(=O)OCC(=O)N2CCCC2)cc1[N+](=O)[O-],95.2,101.9,98.6,96.6,104.4,·,
O=C(NC1CCCCCC1)c1ccc(OCC2CCCO2)cc1 (stereo not given),97.7,106.3,87.5,101.8,100.6,·,
C=CCOc1ccccc1C(=O)/C=C1/C(=O)Nc2ccccc21,101.3,131.8,90.7,91.1,84.0,-0.4,
CSc1nc(-c2ccccc2)nc(NC(=O)C(C)C)c1C(C)=O,97.4,96.9,92.7,97.6,93.6,·,
O=C(N/N=C/c1c[nH]c2ccccc12)c1sc2ccccc2c1Cl,102.8,89.6,99.0,99.2,100.7,·,
O=C(Nc1nc(-c2ccccc2)cs1)c1ccco1,98.1,113.5,91.2,94.2,85.5,·,
ClC(Cl)(c1nnnn1-c1ccccc1)c1nnnn1-c1ccccc1,93.1,232.1*,64.4,82.9,86.4,1.6,LAP4-GFP pick2=264.5*;MEP2 cherry2=148.5;RPL19A GFP CP2=92.2;CIT2-GFP pick2=132.1;AGP1 GFP CP2=96.2
CCOC(=O)N1CCc2c(sc(NC(C)=O)c2C(N)=O)C1,100.6,108.7,100.5,103.9,98.2,·,
SMILES,RPL19A TOR yeast,LAP4-GFP MLPCN,AGP1-GFP MLPCN,MEP2-GFP yeast,CIT2-GFP yeast,s288c autofluor,others
Cc1cc(C)nc(Nc2n[nH]c(COc3ccc4ccccc4c3)n2)n1,96.0,104.9,100.7,104.1,93.4,·,
Cc1cccc2cc(CN(CC3CCCO3)S(=O)(=O)c3ccccc3)c(=O)[nH]c12 (stereo not given),93.5,92.4,99.1,98.3,99.1,·,
O=C(Cn1cccc1C(=O)c1ccccc1)NCCC1=CCCCC1,50.9,89.7,23.4,157.7,98.2,·,LAP4-GFP pick2=99.0;MEP2 cherry2=99.8;RPL19A GFP CP2=97.7;CIT2-GFP pick2=109.7;AGP1 GFP CP2=105.9
CCOC(=O)N1CCc2c(sc(NC(=O)c3ccc(Cl)s3)c2C(N)=O)C1,86.4,183.3*,87.0,91.1,77.1,·,LAP4-GFP pick2=125.2;MEP2 cherry2=96.1;RPL19A GFP CP2=99.3;CIT2-GFP pick2=112.6;AGP1 GFP CP2=95.5
COc1ccc(Cl)cc1NC(=O)CN1C(=O)NC(C)(Cc2ccc(OC)c(OC)c2)C1=O (stereo not given),95.6,95.4,98.2,96.0,97.1,·,
Nc1ccc2nc(SCC(=O)N3CCN(c4ccccc4)CC3)sc2c1,93.0,100.1,106.0,82.2,100.1,·,
O=C(Oc1c(Cl)cc(Cl)c2cccnc12)c1cccc([N+](=O)[O-])c1,92.2,187.4*,92.3,94.7,107.5,2.44,s288c autofl DR=0.24;TORC1 bypass=0
Cc1ccc(NC(=O)CC2Oc3ccc(C)cc3NC2=O)c(C)c1 (stereo not given),102.6,95.5,99.2,102.3,100.1,·,
O=C(O)C(Cc1ccccc1)N1CCS(=O)(=O)CC1 (stereo not given),94.9,104.4,109.6,102.1,106.3,·,
C=CCOc1ccc(/C=C/C(=O)OCC(=O)N2CCC(c3ccccc3)=N2)cc1,115.7,169.7*,121.9,174.3,171.2*,·,LAP4-GFP pick2=98.1;MEP2 cherry2=101.5;RPL19A GFP CP2=97.9;CIT2-GFP pick2=98.4;AGP1 GFP CP2=97.9
